# Laboratory results published in PubChem BioAssay (NCATS).
# Inconclusive results are not listed. Calls of active or inactive are those of the source. Calls come from the whole dose curve; as a rule, active = well fitted cell-killing curve with a large enough effect; inconclusive = small, poorly fitted or top-dose-only effect, or effect the other way; inactive = flat fitted curve, though single readings scatter.
# Test: MultiTox-Fluor Cytotoxicity Assay - LYMP1-002 - Live Cells (AID 955)
# Conditions: LYMP1-002 lymphoblastoid live-cell protease fluorescence viability; series mostly up to 46.1 µM
# From the text: NIH Chemical Genomics Center [NCGC]
# NIH Molecular Libraries Screening Centers Network [MLSCN]
# National Institutes of Environmental Health Sciences [NIEHS]
# National Toxicology Program [NTP]
# We have developed a 1536-well cell-based assay for quantitative high throughput screening (qHTS) against a number of cell lines to determine in vitro cytotoxicity of small molecules. This particular assay uses a human lymphoblastoid cell line (LYMP1-002) purchased from Coriell Institute.
# NCGC Assay Protocol Summary:
# The MultiTox-Fluor Cytotoxicity Assay (Promega) is a homogeneous method to simultaneously measure the relative number of live and dead cells in culture by detecting changes in cell membrane integrity. There are two fluorogenic peptide substrates in the assay reagent. Viable cells are determined when the cell-permeant substrate (GF-AFC) enters the cell and is cleaved by protease from live cells resulting in liberated fluorophore. This live-cell protease activity restricted to viable cells is proportional to cell number. The dead cells are determined by using fluorogenic cell-impermeant peptide substrate (bis-AAF-R110) which cleaved by dead cell proteases leaking from damaged cell membrane.
# Using the MultiTox-Fluor Cytotoxicity Assay, the relative number of live cells was measured in the lymphoblastoid cell line with complete culture medium following compound treatment for 16 hours. The assay was performed in opaque black Kalypsys 1536-well plates. In the screen, tetraoctylammonium bromide was used as positive control. Library compounds were measured for their ability to cause acute toxicity in the cell line, as reflected by a decrease in live cell protease activity, in a concentration-dependent manner. […] AC50 values were determined from concentration-response data modeled with the standard Hill equation.
# qHTS protocol for MultiTox-Fluor Cytotoxicity assay
# [Step] [Parameter] [Value] [Description]
# 1. Reagent; 5 uL; 2500 lymphoblastoid cells/well
# 2. Time; 5 hr; 37 C incubation
# 4. Controls; 23 nL; Tetraoctylammonium bromide 6.4pM to 92 uM
# 5. Time; 16 hr; 37 C incubation
# 6. Reagent; 5 uL; MuliTox-Fluor Assay reagent
# 7. Time; 60 min; Room Temperature
# 8. Detection; live-cell fluorescence (Ex/Em=405/510); EnVision plate reader
# Keywords: cell viability, cytotoxicity, lymphoblastoid cell line, fluorescence, NTPHTS, NTPHTS_NCGC, NIEHS, EPA, DSSTox, MLSMR, MLSCN, NIH Roadmap, qHTS, NCGC
row,SMILES,outcome
1,CC(C)=O,inactive
2,CCOC(C)=O,inactive
3,CC(O)CO (stereo not given),inactive
4,CC1=C2[C@@H]([C@H](C)CC[C@H]2/C=C(\C)C(=O)O)[C@H](O)C1,inactive
5,O=C(O)CCC(=O)C(=O)O,inactive
6,Cc1ccccc1,inactive
7,CCCCC/C=C\C/C=C\CCCCCCCC(=O)O,inactive
8,IC(I)I,inactive
9,O=CCCCC=O,inactive
10,CCCCCCCC/C=C\CCCCCCCC(=O)O,inactive
11,CCOc1ccc2c(c1)C(C)=CC(C)(C)N2,inactive
12,Nc1ccn([C@H]2CS[C@@H](CO)O2)c(=O)n1,inactive
13,O=S(=O)(O)O,inactive
14,CC1=C(/C=C/C(C)=C/C=C/C(C)=C/CO)C(C)(C)CCC1,inactive
15,CCCCCCCC(=O)O,inactive
